Measurements: the supplement of paper PMC6411743
± gives the standard deviation of the averaged measurements. The full data set covers some 5,400 targets. This sample favours those with the largest changes.

Compound: Nc1nc2c(ncn2[C@@H]2O[C@H](COP(=O)(O)OP(=O)(O)OP(=O)(O)O)[C@@H](O)[C@H]2O)c(=O)[nH]1 [guanosine triphosphate]
Test: NP40-soluble protein abundance relative to vehicle (solubility fold change) (ratio); higher = more soluble protein in presence of GTP
How it was run: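 Crude Jurkat lysate, prepared by Dounce homogenisation, was exposed to eight concentrations from 0.1 to 10 mM for 10 min at room temperature and then 3 min at 37 °C. Solubilisation used 0.8% NP40 with benzonase for 60 min at 4 °C, followed by ultracentrifugation and TMT labelling of the supernatant for LC-MS/MS. After vsn normalisation of intensities, each value is the fold change against the detergent-processed vehicle within each replicate, across three independent experiments.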

UniProt Q96BS2, sequence (Q96BS2 whole entry): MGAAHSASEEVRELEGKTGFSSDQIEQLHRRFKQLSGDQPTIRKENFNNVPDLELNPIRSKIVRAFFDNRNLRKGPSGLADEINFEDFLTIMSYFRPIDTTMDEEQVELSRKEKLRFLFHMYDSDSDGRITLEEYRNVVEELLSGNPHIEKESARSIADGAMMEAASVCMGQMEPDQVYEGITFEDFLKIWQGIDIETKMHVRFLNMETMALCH
UniProt Q9BW71, sequence (Q9BW71 whole entry): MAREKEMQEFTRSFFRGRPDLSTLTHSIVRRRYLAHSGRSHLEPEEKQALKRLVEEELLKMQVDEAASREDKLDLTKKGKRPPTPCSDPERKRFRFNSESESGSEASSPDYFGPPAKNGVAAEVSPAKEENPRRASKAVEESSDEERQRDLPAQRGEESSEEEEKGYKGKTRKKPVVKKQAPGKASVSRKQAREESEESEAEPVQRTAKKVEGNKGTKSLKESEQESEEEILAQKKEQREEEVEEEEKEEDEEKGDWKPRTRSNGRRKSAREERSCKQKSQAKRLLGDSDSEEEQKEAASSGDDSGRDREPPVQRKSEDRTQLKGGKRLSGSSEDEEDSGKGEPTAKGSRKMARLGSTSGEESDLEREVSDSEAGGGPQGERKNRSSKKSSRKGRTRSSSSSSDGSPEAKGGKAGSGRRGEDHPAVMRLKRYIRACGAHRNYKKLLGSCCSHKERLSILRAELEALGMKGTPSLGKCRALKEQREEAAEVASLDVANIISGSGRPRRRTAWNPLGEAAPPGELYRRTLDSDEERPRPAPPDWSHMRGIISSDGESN
UniProt Q9UKY7, sequence (Q9UKY7 whole entry): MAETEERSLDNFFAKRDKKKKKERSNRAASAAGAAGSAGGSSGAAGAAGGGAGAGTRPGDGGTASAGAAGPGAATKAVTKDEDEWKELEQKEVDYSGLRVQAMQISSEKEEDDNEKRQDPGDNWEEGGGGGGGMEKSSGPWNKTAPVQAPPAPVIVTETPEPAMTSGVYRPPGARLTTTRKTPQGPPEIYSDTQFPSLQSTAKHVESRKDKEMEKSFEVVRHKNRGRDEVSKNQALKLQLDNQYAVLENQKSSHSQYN
UniProt Q9Y383, sequence (Q9Y383 whole entry): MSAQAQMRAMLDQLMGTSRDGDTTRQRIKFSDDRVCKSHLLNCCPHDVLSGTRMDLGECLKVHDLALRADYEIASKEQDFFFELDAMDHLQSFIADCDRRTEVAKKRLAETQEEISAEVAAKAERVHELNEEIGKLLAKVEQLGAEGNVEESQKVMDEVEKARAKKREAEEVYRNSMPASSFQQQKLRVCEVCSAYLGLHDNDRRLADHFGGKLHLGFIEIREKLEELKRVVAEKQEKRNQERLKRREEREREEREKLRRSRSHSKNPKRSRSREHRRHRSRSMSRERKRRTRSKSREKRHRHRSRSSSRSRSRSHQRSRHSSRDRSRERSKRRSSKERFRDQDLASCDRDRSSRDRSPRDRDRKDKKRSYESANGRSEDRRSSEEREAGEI
UniProt Q9BT73, sequence (Q9BT73 whole entry): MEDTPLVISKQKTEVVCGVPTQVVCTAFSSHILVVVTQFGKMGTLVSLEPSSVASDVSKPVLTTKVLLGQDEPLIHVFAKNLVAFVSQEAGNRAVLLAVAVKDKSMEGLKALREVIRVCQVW
UniProt Q9NS23, sequence (Q9NS23 whole entry): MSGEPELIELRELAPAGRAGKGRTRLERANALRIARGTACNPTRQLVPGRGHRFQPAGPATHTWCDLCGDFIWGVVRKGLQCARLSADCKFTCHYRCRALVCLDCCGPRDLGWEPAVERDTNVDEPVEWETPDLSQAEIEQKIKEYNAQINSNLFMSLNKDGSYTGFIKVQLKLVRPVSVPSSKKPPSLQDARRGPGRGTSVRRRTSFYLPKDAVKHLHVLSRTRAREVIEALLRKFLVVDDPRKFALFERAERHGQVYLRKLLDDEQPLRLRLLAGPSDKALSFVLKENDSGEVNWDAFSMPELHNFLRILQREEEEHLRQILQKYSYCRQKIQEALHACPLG
UniProt Q9UJX6, sequence (Q9UJX6 whole entry): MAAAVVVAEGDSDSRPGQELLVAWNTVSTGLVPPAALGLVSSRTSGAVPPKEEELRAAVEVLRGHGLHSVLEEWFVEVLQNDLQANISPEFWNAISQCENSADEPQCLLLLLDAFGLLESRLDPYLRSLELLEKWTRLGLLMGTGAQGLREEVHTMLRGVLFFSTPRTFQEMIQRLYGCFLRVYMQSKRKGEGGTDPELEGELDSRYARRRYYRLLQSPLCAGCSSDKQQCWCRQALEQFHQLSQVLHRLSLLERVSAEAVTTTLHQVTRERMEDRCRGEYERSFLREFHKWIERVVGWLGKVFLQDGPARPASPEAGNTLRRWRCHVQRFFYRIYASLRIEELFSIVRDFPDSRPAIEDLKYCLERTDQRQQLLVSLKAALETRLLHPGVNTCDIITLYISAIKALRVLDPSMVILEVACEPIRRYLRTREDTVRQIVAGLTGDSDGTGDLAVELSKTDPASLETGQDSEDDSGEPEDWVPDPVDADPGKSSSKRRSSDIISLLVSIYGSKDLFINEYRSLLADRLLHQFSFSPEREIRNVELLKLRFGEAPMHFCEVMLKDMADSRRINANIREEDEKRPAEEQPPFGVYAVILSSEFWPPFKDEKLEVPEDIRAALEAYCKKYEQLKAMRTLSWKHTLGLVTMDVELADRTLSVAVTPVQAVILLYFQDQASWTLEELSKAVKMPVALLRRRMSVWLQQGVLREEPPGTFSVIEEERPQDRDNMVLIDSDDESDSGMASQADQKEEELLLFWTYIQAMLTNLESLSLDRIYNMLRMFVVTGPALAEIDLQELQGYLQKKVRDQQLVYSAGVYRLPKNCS
UniProt Q9ULV4, sequence (Q9ULV4 whole entry): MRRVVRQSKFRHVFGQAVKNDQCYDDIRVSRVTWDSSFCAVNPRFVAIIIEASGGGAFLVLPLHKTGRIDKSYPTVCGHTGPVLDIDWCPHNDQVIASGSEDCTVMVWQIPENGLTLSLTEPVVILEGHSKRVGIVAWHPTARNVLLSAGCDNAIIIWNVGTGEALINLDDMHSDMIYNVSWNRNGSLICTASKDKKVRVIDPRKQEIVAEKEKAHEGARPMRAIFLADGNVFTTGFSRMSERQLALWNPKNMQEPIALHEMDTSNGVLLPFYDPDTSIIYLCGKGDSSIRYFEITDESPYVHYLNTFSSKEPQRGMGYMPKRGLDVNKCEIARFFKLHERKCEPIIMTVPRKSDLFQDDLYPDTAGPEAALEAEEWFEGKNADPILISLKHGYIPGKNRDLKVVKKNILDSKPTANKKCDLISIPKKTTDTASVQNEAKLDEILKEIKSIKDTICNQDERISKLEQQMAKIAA
UniProt Q93052, sequence (Q93052 whole entry, one chain of several): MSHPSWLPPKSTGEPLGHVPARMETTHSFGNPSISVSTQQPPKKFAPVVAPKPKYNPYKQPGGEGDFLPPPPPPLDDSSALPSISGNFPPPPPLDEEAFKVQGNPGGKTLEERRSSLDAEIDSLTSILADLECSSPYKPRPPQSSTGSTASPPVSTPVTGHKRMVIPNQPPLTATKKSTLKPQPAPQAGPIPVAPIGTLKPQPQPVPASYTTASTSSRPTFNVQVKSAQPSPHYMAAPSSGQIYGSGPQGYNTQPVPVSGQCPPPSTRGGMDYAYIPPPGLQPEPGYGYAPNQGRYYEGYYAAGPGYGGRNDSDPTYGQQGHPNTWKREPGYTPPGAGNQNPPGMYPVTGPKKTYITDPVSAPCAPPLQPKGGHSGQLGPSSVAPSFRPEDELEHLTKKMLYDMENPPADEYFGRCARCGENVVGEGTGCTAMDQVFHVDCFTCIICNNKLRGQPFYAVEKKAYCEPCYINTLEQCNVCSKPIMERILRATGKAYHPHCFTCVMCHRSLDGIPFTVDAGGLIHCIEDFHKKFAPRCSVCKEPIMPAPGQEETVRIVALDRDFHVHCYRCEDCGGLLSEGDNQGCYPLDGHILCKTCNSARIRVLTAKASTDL
UniProt Q9UII2, sequence (Q9UII2 whole entry): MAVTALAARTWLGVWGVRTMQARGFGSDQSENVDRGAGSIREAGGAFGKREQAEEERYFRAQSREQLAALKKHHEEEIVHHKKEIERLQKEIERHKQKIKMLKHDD
UniProt Q9NVK5, sequence (Q9NVK5 whole entry): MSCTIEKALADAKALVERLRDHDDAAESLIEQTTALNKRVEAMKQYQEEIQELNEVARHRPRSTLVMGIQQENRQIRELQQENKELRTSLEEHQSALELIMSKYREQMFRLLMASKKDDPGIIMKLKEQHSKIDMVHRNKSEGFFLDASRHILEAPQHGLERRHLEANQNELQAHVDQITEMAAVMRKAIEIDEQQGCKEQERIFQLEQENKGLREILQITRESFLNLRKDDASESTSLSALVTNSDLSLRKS
UniProt Q9BVP2, sequence (Q9BVP2 whole entry): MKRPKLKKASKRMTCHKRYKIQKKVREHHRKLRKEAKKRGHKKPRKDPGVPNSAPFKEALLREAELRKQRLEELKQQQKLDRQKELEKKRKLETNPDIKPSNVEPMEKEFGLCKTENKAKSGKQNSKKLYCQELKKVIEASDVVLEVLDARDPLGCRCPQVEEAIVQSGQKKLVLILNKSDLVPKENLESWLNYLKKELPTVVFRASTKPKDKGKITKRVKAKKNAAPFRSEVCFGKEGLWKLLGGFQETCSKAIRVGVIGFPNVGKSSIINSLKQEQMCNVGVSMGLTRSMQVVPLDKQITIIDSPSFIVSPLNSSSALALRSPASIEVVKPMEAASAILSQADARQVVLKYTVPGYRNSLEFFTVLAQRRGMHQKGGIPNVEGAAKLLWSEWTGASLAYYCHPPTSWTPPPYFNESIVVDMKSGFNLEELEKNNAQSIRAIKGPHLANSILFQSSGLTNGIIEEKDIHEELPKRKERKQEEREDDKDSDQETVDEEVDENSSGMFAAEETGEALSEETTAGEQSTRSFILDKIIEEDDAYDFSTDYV
UniProt Q99828, sequence (Q99828 whole entry): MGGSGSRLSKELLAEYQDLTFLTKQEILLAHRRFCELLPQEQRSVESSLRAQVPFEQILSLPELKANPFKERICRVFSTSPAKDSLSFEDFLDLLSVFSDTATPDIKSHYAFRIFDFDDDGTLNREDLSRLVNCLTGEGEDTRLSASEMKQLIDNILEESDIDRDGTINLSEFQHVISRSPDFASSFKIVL

Target	NP40-soluble protein abundance (concentration: 0.1mM)	NP40-soluble protein abundance (concentration: 0.5mM)	NP40-soluble protein abundance (concentration: 1mM)	NP40-soluble protein abundance (concentration: 2mM)	NP40-soluble protein abundance (concentration: 4mM)	NP40-soluble protein abundance (concentration: 6mM)	NP40-soluble protein abundance (concentration: 8mM)	NP40-soluble protein abundance (concentration: 10mM)
UniProt Q9Y4P8|Q9Y4P8-4|Q9Y4P8-6	1.04 ± 0.11	1.01 ± 0.028	0.976 ± 0.11	0.961 ± 0.1	0.959 ± 0.1	0.959 ± 0.053	0.954 ± 0.042	0.896 ± 0.021
UniProt Q9UII2	0.946 ± 0.08	0.972 ± 0.11	1.01 ± 0.078	0.936 ± 0.1	0.875 ± 0.1	0.908 ± 0.14	0.93 ± 0.07	0.963 ± 0.07
HIRIP3 (UniProt Q9BW71)	0.932 ± 0.071	0.925 ± 0.089	1.01 ± 0.1	0.983 ± 0.15	1.04 ± 0.14	1.07 ± 0.14	1.13 ± 0.06	1.14 ± 0.094
UniProt Q96ES7	1.21 ± 0.22	1.12 ± 0.13	1.25 ± 0.19	1.14 ± 0.12	1.26 ± 0.11	1.17 ± 0.11	1.38 ± 0.32	1.12 ± 0.096
UniProt Q9P287|Q9P287-2	1.03 ± 0.026	0.973 ± 0.032	0.971 ± 0.066	0.953 ± 0.059	0.99 ± 0.083	0.913 ± 0.069	0.943 ± 0.058	0.946 ± 0.075
STUB1 (UniProt Q9UNE7)	0.948 ± 0.056	0.8985 ± 0.0031	1.02 ± 0.1	1.03 ± 0.027	1.01 ± 0.078	1.01 ± 0.012	1.01 ± 0.049	1.03 ± 0.081
UniProt Q9BVP2|Q9BVP2-2	1.31 ± 0.073	1.3 ± 0.094	1.34 ± 0.11	1.51 ± 0.19	1.68 ± 0.17	1.73 ± 0.13	1.77 ± 0.2	1.88 ± 0.072
CDV3 (UniProt Q9UKY7)	0.957 ± 0.072	1.05 ± 0.071	0.915 ± 0.072	0.955 ± 0.11	0.889 ± 0.093	1 ± 0.092	1.09 ± 0.083	1.11 ± 0.068
UniProt Q93052|A0A087WZF1|C9JXK9	0.985 ± 0.047	0.946 ± 0.086	0.944 ± 0.072	0.906 ± 0.071	0.884 ± 0.063	0.896 ± 0.081	0.906 ± 0.083	0.901 ± 0.09
DDX23 (UniProt Q9BUQ8)	1.04 ± 0.036	1.09 ± 0.067	1.19 ± 0.12	1.27 ± 0.075	1.55 ± 0.18	1.62 ± 0.19	1.89 ± 0.28	1.93 ± 0.23
UniProt Q96BY9|H0YAZ1	1.08 ± 0.15	1.08 ± 0.064	1.09 ± 0.15	1.1 ± 0.094	1.03 ± 0.11	1.01 ± 0.1	1.05 ± 0.19	1.07 ± 0.22
TESC (UniProt Q96BS2)	1.01 ± 0.035	0.983 ± 0.071	0.985 ± 0.095	0.968 ± 0.16	0.907 ± 0.074	0.932 ± 0.092	0.926 ± 0.073	0.915 ± 0.09
UniProt Q9NS23|Q9NS23-2|Q9NS23-3|Q9NS23-4|Q9NS23-5	0.978 ± 0.032	1.03 ± 0.098	1.04 ± 0.051	1.04 ± 0.058	1.05 ± 0.09	1.01 ± 0.022	0.971 ± 0.056	0.968 ± 0.11
UniProt Q9H330|Q9H330-2	0.908 ± 0.04	0.876 ± 0.06	0.796 ± 0.083	0.809 ± 0.017	0.799 ± 0.035	0.834 ± 0.028	0.81 ± 0.074	0.833 ± 0.037
UniProt Q9H8Y8|Q9H8Y8-3	0.893 ± 0.088	0.934 ± 0.09	0.911 ± 0.095	0.873 ± 0.087	0.836 ± 0.091	0.858 ± 0.059	0.884 ± 0.091	0.892 ± 0.12
UniProt Q96RW7|Q96RW7-2	1.17 ± 0.29	1.11 ± 0.23	0.938 ± 0.16	1.06 ± 0.37	0.985 ± 0.2	0.889 ± 0.19	0.892 ± 0.13	0.924 ± 0.16
UniProt Q99828|Q99828-2	0.956 ± 0.08	0.981 ± 0.11	1.02 ± 0.081	1.02 ± 0.084	1.02 ± 0.092	1 ± 0.12	0.996 ± 0.11	0.911 ± 0.12
CORO2A (UniProt Q92828)	1.08 ± 0.12	1.09 ± 0.11	1.11 ± 0.049	1.19 ± 0.047	1.31 ± 0.056	1.42 ± 0.075	1.42 ± 0.1	1.42 ± 0.058
UniProt Q9H8M2|Q9H8M2-3|Q9H8M2-6	0.966 ± 0.054	1.05 ± 0.13	1.03 ± 0.085	0.995 ± 0.033	1.04 ± 0.11	1.13 ± 0.12	1.11 ± 0.029	1.09 ± 0.04
UniProt Q9UJX6|Q9UJX6-2	1.3 ± 0.28	1.33 ± 0.37	1.18 ± 0.28	1.26 ± 0.47	1.3 ± 0.37	1.25 ± 0.46	1.12 ± 0.31	1.22 ± 0.48
UniProt Q96T23|Q96T23-2	1.02 ± 0.028	1.09 ± 0.081	1.25 ± 0.014	1.45 ± 0.1	1.72 ± 0.22	2.07 ± 0.29	2.49 ± 0.49	2.71 ± 0.62
UniProt Q9NVK5|Q9NVK5-2	0.987 ± 0.072	0.945 ± 0.1	1.16 ± 0.17	1.11 ± 0.086	1.13 ± 0.1	1.19 ± 0.092	1.28 ± 0.17	1.27 ± 0.2
UniProt Q9HD33|Q9HD33-2	1.01 ± 0.017	1.16 ± 0.087	1.34 ± 0.23	1.55 ± 0.39	1.7 ± 0.52	1.86 ± 0.49	2.03 ± 0.59	2.05 ± 0.64
UniProt Q9NVI7-2	1.07 ± 0.062	1.16 ± 0.085	1.34 ± 0.083	1.56 ± 0.18	1.79 ± 0.32	1.9 ± 0.29	2.04 ± 0.29	2.11 ± 0.29
UniProt Q96MT7-2	1.09 ± 0.063	0.959 ± 0.033	1 ± 0.093	0.863 ± 0.12	0.869 ± 0.04	0.915 ± 0.14	0.834 ± 0.052	0.786 ± 0.082
PSMG3 (UniProt Q9BT73)	1.03 ± 0.027	1.09 ± 0.083	1.09 ± 0.058	1.07 ± 0.042	1.08 ± 0.054	0.999 ± 0.087	1.14 ± 0.087	1.04 ± 0.042
UniProt Q96L91|Q96L91-2|Q96L91-3|Q96L91-5	1.03 ± 0.021	1.06 ± 0.04	1.12 ± 0.03	1.18 ± 0.061	1.24 ± 0.13	1.26 ± 0.14	1.32 ± 0.22	1.34 ± 0.23
LUC7L2 (UniProt Q9Y383)	1.09 ± 0.11	1.4 ± 0.08	1.58 ± 0.098	1.54 ± 0.18	1.56 ± 0.12	1.66 ± 0.12	1.74 ± 0.15	1.7 ± 0.16
UniProt Q9ULV4|Q9ULV4-2|Q9ULV4-3	0.986 ± 0.021	1.11 ± 0.089	1.16 ± 0.088	1.26 ± 0.17	1.42 ± 0.22	1.53 ± 0.3	1.67 ± 0.33	1.74 ± 0.36
